This excerpt belongs to a sample that is enriched for hits.
IDE exosite FP = exo-site inhibitors of human IDE, primary screen, biochemical, fluorescence anisotropy, probe displacement; Insulin-degrading enzyme (Homo sapiens), P14735; AID 1259349, 2017; purified IDE, FL-6b probe fluorescence polarization; active compounds read low; 6.3% of 17,000 active; z-score at 20 µM;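 active means z-score of -3 or lower, meaning strong loss of probe binding signal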;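 further: His-tagged human IDE residues 42-1019 made in E. coli with 30 nM FL-6b probe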
* hit, by the source's call; ! = repeats disagree.

SMILES	IDE exosite FP
O=C(c1ccc(F)cc1)N1C[C@@H]2N[C@H](C1)C2c1ccc(-c2cncnc2)cc1 (stereo partly specified)	3.3
CN1C(=O)c2cc(NS(=O)(=O)c3cccc(F)c3)ccc2OC[C@@H]2O[C@H](CC(=O)N3CCc4ccccc4C3)CC[C@@H]21	1
Cc1cccc(-c2ccc([C@H]3[C@H](CO)N4CCCCN(Cc5cncnc5)C[C@@H]34)cc2)c1	-7.4*
COc1ccc2c3c([nH]c2c1)[C@H](CO)N(CC1CC1)CC31CCN(C(=O)Nc2cccc(F)c2)CC1	-0.44
O=C(c1ccccc1)N1CC(=O)N2[C@H](CO)[C@H](c3ccc(C4=CCCC4)cc3)[C@@H]2C1	0.49
COCC(=O)N1CCCCN2[C@H](C1)[C@H](c1ccc(C#Cc3ccc(OC)cc3)cc1)[C@@H]2CO	1.8
C[C@H](CO)N1C[C@H](C)[C@@H](CN(C)CC2CC2)Oc2ccc(NC(=O)CCC(F)(F)F)cc2CC1=O	-0.17
C[C@@H]1CCCCO[C@@H](CN(C)S(=O)(=O)c2cn(C)cn2)[C@H](C)CN([C@H](C)CO)C(=O)c2cc(N(C)C)ccc2O1	1.5
Cc1noc(C)c1NC(=O)Nc1ccc2c(c1)C(=O)N([C@@H](C)CO)C[C@@H](C)[C@H](CN(C)Cc1ccc3c(c1)OCO3)OCCCC[C@H](C)O2	1.6
COc1cccc(C#Cc2ccc([C@H]3[C@@H](CO)N(C(=O)C4CCOCC4)[C@H]3C#N)cc2)c1	-5.1*
O=C(Nc1ccccc1Cl)N1C[C@@H]2[C@H](c3ccccc31)[C@H](CO)N2C(=O)c1cccnc1	2.9
CCCNC(=O)N1CC(=O)N2[C@H](C1)[C@@H](c1ccc(-c3ccccc3)cc1)[C@@H]2CO	-5.6*
O=C(c1ccc(F)cc1)N1C[C@@H]2N[C@H](C1)C2c1ccc(-c2ccccc2F)cc1 (stereo partly specified)	-4.1*!
Cn1cnc(S(=O)(=O)N2CCCCN3[C@H](C2)[C@@H](c2ccc(C#CC4CCCC4)cc2)[C@@H]3CO)c1	1.2
COc1ccc(C#Cc2ccc([C@@H]3[C@H]4CN(C(=O)C5CCOCC5)CC(=O)N4[C@H]3CO)cc2)cc1	3.4
C/C=C/c1ccc([C@H]2[C@@H](CO)N(C(=O)C3CCC3)[C@@H]2CNC(=O)NC(C)C)cc1	3.6
O=C(c1ccncc1)N1CC(=O)N2[C@H](CO)[C@H](c3ccc(-c4cccnc4)cc3)[C@H]2C1	0.36
O=C(O)[C@H]1[C@H](CO)[C@H]2Cn3c(cccc3=O)[C@H]2N1C(=O)NC1CCCC1	-0.19
COc1cccc(S(=O)(=O)N2CCCCN3[C@H](CO)[C@H](c4ccc(-c5ccccc5)cc4)[C@@H]3C2)c1	0.53
O=S(=O)(c1cccc(F)c1)N1CC[C@@H]2[C@H]1c1cc(Br)ccc1N[C@@H]2CO	0.88
COCC(=O)N1CC(=O)N2[C@H](CO)[C@@H](c3ccc(-c4ccccc4C)cc3)[C@H]2C1	-0.94
CCCC(=O)N1CC2(C1)CN(S(=O)(=O)c1ccc(C)cc1)[C@H](CO)c1[nH]c3cc(OC)ccc3c12	0.71
CCCNC(=O)N1CC(=O)N2[C@@H](CO)[C@H](c3ccc(-c4cccc(C)c4)cc3)[C@@H]2C1	-16*
CN1C(=O)c2cc(NC(=O)Nc3ccccc3F)ccc2OC[C@@H]2O[C@@H](CC(=O)NCCc3ccncc3)CC[C@@H]21	-0.21
COCC(=O)N1CC(=O)N2[C@H](CO)[C@H](c3ccc(C#CCc4ccccc4)cc3)[C@H]2C1	-2.9
SMILES	IDE exosite FP
CNC(=O)C[C@H]1CC[C@@H]2[C@H](COC[C@@H](O)CN2Cc2ccccc2F)O1	-0.032
CC(C)NC(=O)N1CCCCN2[C@H](C1)[C@H](c1ccc(C#Cc3ccccc3)cc1)[C@@H]2CO	-13*
OC[C@@H]1[C@@H](c2ccc(C#Cc3ccccc3)cc2)[C@@H]2CN(Cc3cncnc3)CCCCN12	-6.4*
CN1C(=O)c2cc(NC(=O)c3cccc(F)c3)ccc2OC[C@@H]2O[C@H](CC(=O)NCc3ccccc3Cl)CC[C@@H]21	-0.41
CC(C)C#Cc1ccc([C@H]2[C@H](CO)N3C(=O)CN(C(=O)c4ccc5c(c4)OCO5)C[C@@H]23)cc1	-1.3
O=C(c1ccccc1F)N1CC(=O)N2[C@H](C1)[C@@H](c1ccc(-c3cccnc3)cc1)[C@@H]2CO	-3.1*
CCCC#Cc1ccc([C@H]2[C@H](CO)N3C(=O)CN(C(=O)NCCC)C[C@@H]23)cc1	-0.63
O=C(C1CCCCC1)N1CC(=O)N2[C@@H](CO)[C@H](c3ccc(-c4ccccc4F)cc3)[C@@H]2C1	-1.2
COCC#Cc1ccc([C@H]2[C@H](CO)N3CCCCN(Cc4cncnc4)C[C@@H]23)cc1	3.8
COc1cccc(C(=O)Nc2ccc3c(c2)C(=O)N(C)[C@@H]2CC[C@H](CC(=O)N[C@@H](C)c4ccccc4)O[C@H]2CO3)c1	0.24
OC[C@H]1[C@@H](c2ccc(-c3ccccc3F)cc2)[C@H]2CN(Cc3cncnc3)CCCCN21	-3.2*
COC(=O)c1ccc(CN2CC(=O)N3[C@H](CO)[C@H](c4ccc(Br)cc4)[C@@H]3C2)cc1	-0.79
CO[C@@H]1CN(C)C(=O)c2cc(NS(=O)(=O)c3cccc(Cl)c3)ccc2OC[C@H](C)NC[C@H]1C	-0.26
O=C(c1ccccc1)N1CC(=O)N2[C@H](C1)[C@@H](c1ccc(C#CC3CC3)cc1)[C@@H]2CO	2.1
CCCC#Cc1ccc([C@H]2[C@H](CO)N3CCCCN(S(=O)(=O)Cc4ccccc4)C[C@@H]23)cc1	0.56
CN(C)C(=O)c1cccc(-c2ccc([C@@H]3[C@H](CO)N4CCCCN(C(=O)C5CCC5)C[C@@H]34)cc2)c1	3.9
COc1ccccc1C#Cc1ccc([C@H]2[C@@H](C#N)N(C(=O)C3CC3)[C@H]2CO)cc1	-9*
O=C(Cc1ccccc1)N1CC(=O)N2[C@@H](CO)[C@@H](c3ccc(C#Cc4ccccc4)cc3)[C@@H]2C1	0.82
CS(=O)(=O)N1CC(=O)N2[C@@H](CO)[C@@H](c3ccc(Br)cc3)[C@@H]2C1	-1.1
COc1cccc(C#Cc2ccc([C@@H]3[C@@H](CO)N4C(=O)CN(C(=O)c5ccncc5)C[C@@H]34)cc2)c1	-3.2*
CO[C@H](CN(C)C(=O)C1CCOCC1)[C@@H](C)CN(C(=O)Nc1ccc(C(F)(F)F)cc1)[C@@H](C)CO	-1.2
O=C(C1CCCCC1)N1CC(=O)N2[C@H](C1)[C@@H](c1ccc(C#Cc3cccc(F)c3)cc1)[C@@H]2CO	-0.09
CCc1csc(N2[C@@H](C#N)[C@H](c3ccc(-c4cccc(F)c4)cc3)[C@@H]2CO)n1	0.84
COc1ccc(-c2ccc([C@@H]3[C@@H](CO)N4C(=O)CN(C(=O)C5CC5)C[C@@H]34)cc2)cc1	-2.5
O=C(c1ccc(F)cc1)N1C[C@@H]2N[C@H](C1)C2c1ccc(-c2cccnc2)cc1 (stereo partly specified)	-0.19
SMILES	IDE exosite FP
COc1cccc(-c2ccccc2[C@H]2[C@@H](C#N)N(C(=O)Cc3ccccc3)[C@H]2CO)c1	0.95
COc1cccc(-c2ccc(C3[C@@H]4CN(C(=O)C5CCCCC5)C[C@H]3N4)cc2)c1 (stereo partly specified)	-0.31
N#C[C@@H]1[C@H](c2ccccc2-c2ccccc2F)[C@H](CO)N1C(=O)C1CCOCC1	-0.07
CCC(=O)N(C[C@H]1[C@H](c2ccccc2)[C@@H](CO)N1S(C)(=O)=O)C(C)C	5.4
COCC(=O)N1CCCCN2[C@H](CO)[C@@H](c3ccc(-c4ccc(OC)cc4)cc3)[C@H]2C1	-1.3
CN1C(=O)c2cc(NS(C)(=O)=O)ccc2OC[C@@H]2O[C@H](CC(=O)N3CCOCC3)CC[C@@H]21	-1.5
